From the supplement of paper PMC11732987, “Enantioselective OTUD7B fragment discovery through chemoproteomics screening and high-throughput optimisation” (Communications Chemistry, 2025)

Legend:
Test in all cases: log2 ratio of Biotin-Ahx-Ub-VS probe labelling (compound/DMSO); higher = less target engagement, active = hit call of the paper (q ≤ 0.05, log2 ratio ≤ -1)
Settings in all cases: treatment time: 3 h
[1] = compound: ClCC(=O)N[C@H]1CCCc2ccccc12
How it was run: (§1)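 In triplicate, 495 µg portions of HEK293T lysate in Tris/CHAPS/IGEPAL buffer with protease inhibitors received compound across a concentration series or vehicle for 3 h, followed by 1 h with 0.5 µM final Biotin-Ahx-Ub-VS. After NeutrAvidin enrichment and LysC/trypsin digestion, the labelled deubiquitinases were measured by diaPASEF LC-MS/MS and quantified label-free in Spectronaut with global-median normalisation. Each value is an average compound-to-vehicle ratio from an unpaired t-test, expressed as log2 and restricted to proteins having two or more unique peptides.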

[2] = compound: CCC1N(CCc2cc(OC)c(Cl)cc12)C(=O)CCl
How it was run: (§2)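 For activity-based profiling, 495 µg portions of HEK293T lysate in Tris/CHAPS/IGEPAL buffer with protease inhibitors were treated in triplicate with compound at 50 or 200 µM or with DMSO for 3 h. A 1 h incubation with Biotin-Ahx-Ub-VS (0.5 µM final) followed, then NeutrAvidin enrichment, LysC and trypsin digestion and diaPASEF LC-MS/MS. The compound/DMSO base-two log ratios were averaged from median-normalised label-free quantities using an unpaired t-test. Proteins needed at least 2 unique peptides to be included.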

[3] = compound: CCCC1N(CCc2cc(OC)c(OC)cc12)C(=O)CCl
How it was run: as §2

[4] = compound: CN(Cc1cccc(Br)c1)C(=O)CCl
How it was run: as §2

[5] = compound: CN(Cc1cccc(OCc2ccccc2C)c1)C(=O)CCl
How it was run: as §2

[6] = compound: CN(Cc1ccccc1)C(=O)CCl
How it was run: as §2

[7] = compound: COc1ccc(CN(C)C(=O)CCl)cc1
How it was run: as §2

[8] = compound: COc1cccc(CN(CCCc2ccccc2)C(=O)CCl)c1
How it was run: as §2

[9] = compound: ClCC(=O)N1CCc2cc(Cl)c(Cl)cc2C1
How it was run: as §2

[10] = compound: ClCC(=O)N1CCc2nc(ncc2C1)-c1ccccc1
How it was run: as §2

[11] = compound: ClCC(=O)N1CCc2nocc2C1
How it was run: as §2

[12] = compound: ClCC(=O)N1CCc2scc(Br)c2C1
How it was run: as §2

[13] = compound: ClCC(=O)NC(C1CCCC1)c1cccs1
How it was run: as §2

[14] = compound: CCC1N(CCc2sccc12)C(=O)CCl
How it was run: as §2

[15] = compound: CN1c2ccccc2C(CS1(=O)=O)NC(=O)CCl
How it was run: as §2

[16] = compound: Cl.ClCC(=O)N1CCc2ncncc2C1
How it was run: as §2

[17] = compound: Cl.Cn1ncc2C(CCCc12)NC(=O)CCl
How it was run: as §2

[18] = compound: ClCC(=O)NC1CCOc2ccccc12
How it was run: as §2

[19] = compound: ClCC(=O)NC1CCCc2ccccc12
How it was run: as §1

[20] = compound: ClCC(=O)N[C@@H]1CCCc2ccccc12
How it was run: as §1

Measured: log2 ratio of Biotin-Ahx-Ub-VS probe labelling

PRPF8 (UniProt Q6P2Q9)
inactive: [1]; compound concentration: 3.13uM -0.049 | [1]; compound concentration: 6.25uM 0.0146 | [1]; compound concentration: 12.5uM -0.0785 | [1]; compound concentration: 25uM -0.109 | [1]; compound concentration: 50uM -0.0661 | [1]; compound concentration: 100uM -0.111 | [1]; compound concentration: 200uM -0.149 | [2]; compound concentration: 50uM 0.0405 | [2]; compound concentration: 200uM 0.131 | [3]; compound concentration: 50uM -0.0761 | [3]; compound concentration: 200uM -0.182 | [4]; compound concentration: 50uM -0.00418 | [4]; compound concentration: 200uM 0.0824 | [5]; compound concentration: 50uM -0.075 | [5]; compound concentration: 200uM 0.0126 | [6]; compound concentration: 50uM -0.0842 | [6]; compound concentration: 200uM 0.108 | [7]; compound concentration: 50uM 0.0375 | [7]; compound concentration: 200uM 0.065 | [8]; compound concentration: 50uM 0.00751 | [8]; compound concentration: 200uM 0.0603 | [9]; compound concentration: 50uM 0.0965 | [9]; compound concentration: 200uM 0.0914 | [10]; compound concentration: 50uM 0.046 | [10]; compound concentration: 200uM 0.0608 | [11]; compound concentration: 50uM -0.0702 | [11]; compound concentration: 200uM 0.00362 | [12]; compound concentration: 50uM -0.00317 | [12]; compound concentration: 200uM 0.0413 | [13]; compound concentration: 50uM 0.122 | [13]; compound concentration: 200uM -0.028

MINDY4 (UniProt Q4G0A6)
UniProt Q4G0A6, sequence (Q4G0A6 whole entry): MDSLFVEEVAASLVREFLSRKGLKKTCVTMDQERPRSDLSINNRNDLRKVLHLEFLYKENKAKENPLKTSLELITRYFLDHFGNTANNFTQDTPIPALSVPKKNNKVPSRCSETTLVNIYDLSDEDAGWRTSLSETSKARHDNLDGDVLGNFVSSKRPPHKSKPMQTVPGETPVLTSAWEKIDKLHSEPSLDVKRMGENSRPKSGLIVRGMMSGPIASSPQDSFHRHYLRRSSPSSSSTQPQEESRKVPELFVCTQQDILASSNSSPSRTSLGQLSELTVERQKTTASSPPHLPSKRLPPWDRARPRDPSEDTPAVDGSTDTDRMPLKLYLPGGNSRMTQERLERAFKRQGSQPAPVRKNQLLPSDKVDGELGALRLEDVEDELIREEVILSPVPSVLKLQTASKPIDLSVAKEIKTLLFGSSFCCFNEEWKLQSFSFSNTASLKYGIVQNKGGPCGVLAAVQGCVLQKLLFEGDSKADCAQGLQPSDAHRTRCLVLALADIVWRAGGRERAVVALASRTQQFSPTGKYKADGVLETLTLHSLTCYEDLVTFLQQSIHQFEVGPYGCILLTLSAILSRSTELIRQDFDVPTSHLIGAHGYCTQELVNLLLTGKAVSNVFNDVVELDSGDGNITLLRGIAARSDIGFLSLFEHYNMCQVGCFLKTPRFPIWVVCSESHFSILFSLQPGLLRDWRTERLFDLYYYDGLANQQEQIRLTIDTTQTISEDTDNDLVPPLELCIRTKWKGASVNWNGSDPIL
inactive: [14]; compound concentration: 50uM -0.62 | [14]; compound concentration: 200uM 0.797 | [15]; compound concentration: 200uM 0.688 | [16]; compound concentration: 50uM 0.73 | [16]; compound concentration: 200uM -0.108 | [17]; compound concentration: 50uM 0.308 | [17]; compound concentration: 200uM 0.136 | [18]; compound concentration: 50uM 0.825 | [18]; compound concentration: 200uM 0.522 | [20]; compound concentration: 0.78uM -0.837 | [20]; compound concentration: 12.5uM -0.893 | [2]; compound concentration: 50uM 0.0614 | [2]; compound concentration: 200uM -0.042 | [3]; compound concentration: 50uM 0.725 | [3]; compound concentration: 200uM -0.113 | [4]; compound concentration: 50uM 0.681 | [5]; compound concentration: 50uM 0.702 | [5]; compound concentration: 200uM 0.585 | [6]; compound concentration: 50uM 0.106 | [6]; compound concentration: 200uM -0.273 | [7]; compound concentration: 50uM 0.675 | [7]; compound concentration: 200uM 0.712 | [8]; compound concentration: 50uM 0.722 | [8]; compound concentration: 200uM 0.797 | [9]; compound concentration: 50uM 0.706 | [9]; compound concentration: 200uM 0.819 | [10]; compound concentration: 50uM 0.669 | [10]; compound concentration: 200uM 0.652 | [11]; compound concentration: 50uM 0.0993 | [11]; compound concentration: 200uM 0.614 | [12]; compound concentration: 50uM 0.589 | [12]; compound concentration: 200uM 0.525 | [13]; compound concentration: 50uM 0.738 | [13]; compound concentration: 200uM 0.487
active: [15]; compound concentration: 50uM -4.18 | [19]; compound concentration: 0.78uM -2.83 | [19]; compound concentration: 1.56uM -3.43 | [19]; compound concentration: 3.13uM -2.24 | [19]; compound concentration: 6.25uM -2.62 | [19]; compound concentration: 12.5uM -1.89 | [19]; compound concentration: 25uM -2.3 | [19]; compound concentration: 50uM -2.78 | [19]; compound concentration: 100uM -2.85 | [19]; compound concentration: 200uM -2.45 | [20]; compound concentration: 1.56uM -1.89 | [20]; compound concentration: 3.13uM -2.16 | [20]; compound concentration: 6.25uM -1.61 | [20]; compound concentration: 25uM -2.02 | [20]; compound concentration: 50uM -1.96 | [20]; compound concentration: 100uM -1.48 | [20]; compound concentration: 200uM -1.33 | [1]; compound concentration: 0.78uM -2.37 | [1]; compound concentration: 1.56uM -1.3 | [1]; compound concentration: 3.13uM -1.21 | [1]; compound concentration: 6.25uM -3.95 | [1]; compound concentration: 12.5uM -1.25 | [1]; compound concentration: 25uM -1.1 | [1]; compound concentration: 50uM -1.99 | [1]; compound concentration: 100uM -1.91 | [1]; compound concentration: 200uM -2.54 | [4]; compound concentration: 200uM -1.19

EIF3F (UniProt O00303)
UniProt O00303, sequence (O00303 whole entry): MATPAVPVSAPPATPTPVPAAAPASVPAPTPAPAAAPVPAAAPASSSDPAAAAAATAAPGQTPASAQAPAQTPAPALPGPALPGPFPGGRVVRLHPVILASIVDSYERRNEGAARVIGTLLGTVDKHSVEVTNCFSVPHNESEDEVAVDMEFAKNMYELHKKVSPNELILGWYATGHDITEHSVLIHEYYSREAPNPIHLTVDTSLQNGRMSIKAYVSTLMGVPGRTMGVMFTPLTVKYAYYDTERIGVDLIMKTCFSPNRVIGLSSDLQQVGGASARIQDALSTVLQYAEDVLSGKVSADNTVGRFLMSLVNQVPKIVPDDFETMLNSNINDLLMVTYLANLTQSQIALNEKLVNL
inactive: [14]; compound concentration: 50uM -0.16 | [14]; compound concentration: 200uM -0.05 | [15]; compound concentration: 50uM -0.111 | [15]; compound concentration: 200uM -0.0123 | [16]; compound concentration: 50uM 0.026 | [16]; compound concentration: 200uM -0.017 | [17]; compound concentration: 50uM -0.0544 | [17]; compound concentration: 200uM -0.232 | [18]; compound concentration: 50uM -0.204 | [18]; compound concentration: 200uM 0.0458 | [19]; compound concentration: 0.78uM -0.0827 | [19]; compound concentration: 1.56uM 0.0402 | [19]; compound concentration: 3.13uM -0.164 | [19]; compound concentration: 6.25uM -0.148 | [19]; compound concentration: 12.5uM 0.141 | [19]; compound concentration: 25uM -0.0954 | [19]; compound concentration: 50uM -0.209 | [19]; compound concentration: 100uM -0.401 | [19]; compound concentration: 200uM -0.0132 | [20]; compound concentration: 0.78uM -0.295 | [20]; compound concentration: 1.56uM 0.0826 | [20]; compound concentration: 3.13uM -0.0906 | [20]; compound concentration: 6.25uM -0.461 | [20]; compound concentration: 12.5uM -0.244 | [20]; compound concentration: 25uM -0.214 | [20]; compound concentration: 50uM -0.034 | [20]; compound concentration: 100uM 0.00457 | [20]; compound concentration: 200uM 0.0644 | [1]; compound concentration: 0.78uM -0.0754 | [1]; compound concentration: 1.56uM -0.0584 | [1]; compound concentration: 3.13uM -0.182 | [1]; compound concentration: 6.25uM 0.0402 | [1]; compound concentration: 12.5uM -0.0792 | [1]; compound concentration: 25uM -0.00315 | [1]; compound concentration: 50uM -0.0696 | [1]; compound concentration: 100uM -0.0985 | [1]; compound concentration: 200uM -0.313 | [2]; compound concentration: 50uM -0.015 | [2]; compound concentration: 200uM -0.16 | [3]; compound concentration: 50uM -0.0996 | [3]; compound concentration: 200uM 0.154 | [4]; compound concentration: 50uM -0.146 | [4]; compound concentration: 200uM -0.0144 | [5]; compound concentration: 50uM -0.201 | [5]; compound concentration: 200uM 0.0399 | [6]; compound concentration: 50uM 0.12 | [6]; compound concentration: 200uM 0.117 | [7]; compound concentration: 50uM -0.317 | [7]; compound concentration: 200uM -0.0894 | [8]; compound concentration: 50uM -0.0548 | [8]; compound concentration: 200uM -0.0324 | [9]; compound concentration: 50uM -0.117 | [9]; compound concentration: 200uM -0.406 | [10]; compound concentration: 50uM -0.18 | [10]; compound concentration: 200uM 0.268 | [11]; compound concentration: 50uM -0.16 | [11]; compound concentration: 200uM 0.0551 | [12]; compound concentration: 50uM -0.352 | [12]; compound concentration: 200uM -0.162 | [13]; compound concentration: 50uM 0.0245 | [13]; compound concentration: 200uM -0.0374
